# Screens: PubChem BioAssay, National Center for Advancing Translational Sciences (NCATS)
# In the library only some 2.5% were active in any assay of this set; here they are far more common.
# Cruzain noTriton: inhibitors of Trypanosoma cruzi cruzain without detergent; purified cruzain, Z-FR-AMC fluorescence, no detergent; Potency, µM, actives largely listed as inhibitors; 200,000 tested, 2.3% active; further: nearly all actives have a fitted effect of over 40% in size
# Target sequence (P25779 123-467 limits assumed): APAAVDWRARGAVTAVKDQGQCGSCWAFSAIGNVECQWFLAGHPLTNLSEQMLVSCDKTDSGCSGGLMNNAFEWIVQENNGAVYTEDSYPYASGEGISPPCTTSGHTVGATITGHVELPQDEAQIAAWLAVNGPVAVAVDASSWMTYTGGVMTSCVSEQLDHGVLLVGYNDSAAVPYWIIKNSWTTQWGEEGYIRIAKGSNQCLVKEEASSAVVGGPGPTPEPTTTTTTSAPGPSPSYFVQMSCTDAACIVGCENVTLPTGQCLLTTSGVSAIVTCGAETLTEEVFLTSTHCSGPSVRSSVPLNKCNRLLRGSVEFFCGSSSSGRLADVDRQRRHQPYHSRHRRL
#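 Detergent-free condition (0.00005% Triton X-100) in acetate buffer pH 5.5 with DTT. 1.5 nM enzyme and compound were pre-mixed 15 min, then 2 uM Z-FR-AMC substrate added; reaction progress from fluorescence change between first and third reads (60 s).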
# Cruzain inh Det: inhibitors of Trypanosoma cruzi cruzain with detergent | P25779 | purified cruzain, Z-FR-AMC fluorescence, 0.01% Triton | Potency, µM, hits mostly inhibitors | 200,000 tested, 0.43% active | AID 1478; further: nearly all actives have a fitted effect of over 40% in size
#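 Detergent-containing arm of a paired screen for aggregation-based inhibition: 0.01% Triton X-100 present. Cruzain at 1.5 nM cleaved 2 uM Z-FR-AMC at pH 5.5 with 5 mM DTT; AMC fluorescence gain over 60 s measured activity.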
# Numbers stand for hits; n = inactive; u = inconclusive. The call rests on the fitted dose curve; in most records, active means well fitted curve in the direction sought with a large enough effect; inconclusive means small, poorly fitted or top-dose-only effect, or another doubt; inactive means no such curve, though single readings can be large; an effect the other way counts as inactive or inconclusive.
SMILES,Cruzain noTriton,Cruzain inh Det
O=[N+]([O-])c1ccc(Oc2ccc(-c3cnc4ccccc4n3)cc2[N+](=O)[O-])cc1,u,n
Cc1cccc(N2CCN(C(c3ccc(F)cc3)c3nnc(-c4ccccc4)o3)CC2)c1C (centres undefined),u,n
Nc1ccc2c(c1)N1CCN=C1S2,n,n
COc1cc(OC)c(NC(=O)CCCn2nc(C)c3c(C)n(-c4ccccc4)nc3c2=O)cc1Cl,u,n
Cc1csc2nc(COc3ccccc3NC(=O)c3ccccc3Cl)cc(=O)n12,n,n
CCC(Sc1nc2ccccc2c2nc(CCc3c(C)n[nH]c3C)nn12)C(=O)Nc1ccc(OC)cc1 (centres undefined),u,n
Cc1cccc(C2=NN(c3ccccc3)[C@@H](C(=O)N3CCOC3=O)[C@@H]2c2ccccc2)c1,u,n
Cc1cccc(C)c1NC(=O)COC(=O)c1c2c(nc3ccccc13)/C(=C\c1ccc3c(c1)OCO3)CCC2,7.9µM,n
CCC(C)NC(=O)c1ccc2nc(Cc3ccccc3)oc2c1 (centres undefined),n,n
CC(C)(C)C1CCc2c(sc(N)c2C(N)=O)C1 (centres undefined),25µM,n
C=CCn1c(=O)c2ccccc2n2c(SCC(=O)NCCc3ccccc3)nnc12,n,n
O=S1(=O)N=C(Nc2ccc(N3CCOCC3)cc2)c2ccccc21,n,n
O=C(N/N=C/c1ccc(-c2cccc(C(F)(F)F)c2)o1)c1ccccc1O,10µM,n
O=[N+]([O-])c1ccc(N2CCN(S(=O)(=O)c3ccccc3)CC2)cc1NCC1CCCO1 (centres undefined),n,n
O=C(CSc1nc(C2CC2)nc2ccccc12)N1c2ccccc2Sc2ccc(C(F)(F)F)cc21,4µM,n
Cc1cccc(C(=O)O)c1C[C@H]1NCC[C@H]2c3ccccc3N[C@@H]12,n,n
COc1ccc(Cl)cc1NC(=O)c1cn(C2CCCCC2)c(=O)c2c1c1ccccc1n2C,10µM,n
COc1cc(OC)cc(C(=O)Nc2ccc3oc(-c4cccc5c(Br)cccc45)nc3c2)c1,n,n
CSc1nc2n(n1)C(c1cccc(F)c1)C(C(=O)Nc1ccc(C)cc1C)=C(C)N2 (centres undefined),10µM,n
COc1ccc(-c2nc(NC(=O)c3ccc(OCC(=O)N4CCOCC4)c(OC)c3)sc2C)cc1,u,n
CCOC(=O)c1c(NC(=O)C(=O)N/N=C(\C)c2ccc(OC)cc2)sc2c1CCCCC2,n,n
CCc1ccc(Nc2nc3ccccc3c3nnc(C)n23)cc1,n,n
Cc1nn2cc(-c3ccc(Cl)cc3)nc2s1,u,n
COc1ccc(/C=C\c2onc(C)c2S(=O)(=O)N2CCC(C(=O)Nc3cccc(Cl)c3)CC2)cc1,7.9µM,n
Cc1cc(S(=O)(=O)NCCc2csc(-c3cccc(F)c3)n2)ccc1F,n,n
SMILES,Cruzain noTriton,Cruzain inh Det
CCCn1ccc2c(OCC(=O)NCc3ccc(C)cc3)cccc2c1=O,n,n
O=C(Nc1ccc(Br)cc1)c1ccc(N2C(=O)C3CC=C(Cl)CC3C2=O)cc1 (centres undefined),20µM,n
CC1=Nc2cccc3cccc(c23)N1,n,n
Cc1cc(C)c2nc(NC(=O)c3ccc(S(=O)(=O)N4CCCC4)cc3)sc2c1,u,n
CN(c1ccc(OCC(=O)Nc2nc(-c3ccccc3)cs2)cc1)S(=O)(=O)c1ccc(F)cc1,7.9µM,n
c1ccc(Nc2nc3ccccc3[nH]2)nc1,10µM,25µM
O=C1OC(c2ccccc2)=N/C1=C\N1CCCCC1,n,n
O=C1OC(c2cc(I)c(O)c(I)c2)(c2cc(I)c(O)c(I)c2)c2ccccc21,n,n
COc1ccccc1OC(=O)c1ccc(SC)cc1OC,n,u
COC(=O)CC1Oc2cc3oc4c5ccccc5oc(=O)c4c3cc2O1 (centres undefined),n,n
Cc1cc(C(=O)CSc2nnc(-c3ccco3)o2)c(C)n1Cc1ccco1,n,n
O=C(CNc1ccc2ccccc2c1)N/N=C/c1cc2ccccc2nc1Cl,25µM,n
COc1ccccc1N1CCN(c2ncc3c(n2)CCN(Cc2ccc(C)s2)C3)CC1,n,n
COc1cc(NC(=O)Cn2c(=O)n(C(C)C)c(=O)c3oc4ccccc4c32)cc(OC)c1,n,n
O=C(NN1C(=O)c2cc(Br)ccc2NC1c1cc(Br)cc(Br)c1O)c1ccncc1 (centres undefined),10µM,n
C/C(=N/NS(=O)(=O)c1ccc(Cl)cc1)c1cccc(NC(=O)c2ccc(Cl)cc2Cl)c1,25.1µM,n
O=C(CNC(c1ccccc1)c1ccccc1)Nc1cc([N+](=O)[O-])ccc1Cl,25.1µM,n
O=C(Cn1c2ccccc2c(=O)c2ccccc21)N/N=C/c1ccc(N2CCCC2)c([N+](=O)[O-])c1,u,n
COc1ccc2c3c(ccc2c1)N[C@H](C(=O)O)CC3,n,n
O=C(O)C(Oc1nc(=S)[nH]c(=S)[nH]1)(c1ccc(Cl)cc1)c1ccc(Cl)cc1,n,n
Oc1cccc(Nc2nc(NCC3CCCO3)c3ccccc3n2)c1 (centres undefined),13µM,18µM
CCOc1ccc(/C=C/c2nc(C#N)c(N3CCCCCC3)o2)cc1,n,n
COc1cc(OC)c(N(C)S(=O)(=O)c2cccc(C(=O)OCC(=O)c3c[nH]c4ccccc34)c2)cc1Cl,10µM,n
